Consider four molecules from PubChem BioAssay.

Experiment [1] can be described thus: growth inhibition of DIPG glioma cells, dose response, cell-based, SU-DIPG-XVII, MIPE5.0, CellTiter-Glo, qHTS (AID 1347060).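 For AC50: cells exposed to compound for 48 hours before viability readout.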 The following applies: SU-DIPG-XVII viability, CellTiter-Glo ATP luminescence.
A short description of experiment [2]: growth inhibition of DIPG glioma cells, dose response, cell-based, SU-DIPG-XIII, MIPE4.0, CellTiter-Glo, qHTS (AID 1347061; cut-off not given, nearly all actives have AC50 up to about 37 µM;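 note: cells exposed to compound for 48 hours before readout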). The following applies: SU-DIPG-XIII viability, CellTiter-Glo ATP luminescence. A general note: ATP-based viability assays read luminescence as a measure of living cells.
Experiment [3] is described as follows: growth inhibition of DIPG glioma cells, dose response, cell-based, SU-DIPG-IV, MIPE4.0, CellTiter-Glo, qHTS (AID 1347063; cut-off not given, nearly all actives have AC50 up to about 30 µM;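 note: compound exposure lasted 48 hours before the viability readout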). The note with it: SU-DIPG-IV viability, CellTiter-Glo ATP luminescence.
Experiment [4] in a line: growth inhibition of DIPG glioma cells, dose response, cell-based, SU-DIPG-XIII, MIPE5.0, CellTiter-Glo, qHTS (AID 1347064; cut-off not given, nearly all actives have AC50 up to about 23 µM;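 note: cells exposed to compound for 48 hours before the viability read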). The following applies: SU-DIPG-XIII viability, CellTiter-Glo ATP luminescence.
Experiment [5] can be described thus: viability loss in pontine glioma line – cell-based, SU-DIPG-XXV, MIPE5.0, CellTiter-Glo, qHTS, dose response (AID 1347065).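 Note: cells exposed to compound for 48 hours before ATP readout.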 The following applies: CellTiter-Glo ATP luminescence.
A short description of experiment [6]: JHH-DIPG-1 glioma cell viability, MIPE5.0 library, CellTiter-Glo luminescence, qHTS (AID 1347067).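 Note: cells exposed to compound for 48 hours before readout.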 The note with it: JHH-DIPG-1 glioma viability, CellTiter-Glo ATP luminescence.
The nature of experiment [7]: SU-DIPG-XXV glioma cell viability, MIPE5.0 library, qHTS (AID 1347068; cut-off not given, nearly all actives have IC50 up to about 30 µM;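 note: cells exposed to compound for 48 hours before viability readout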). On the technique in general: In qHTS, concentration-response curves come from the screen itself.
Experiment [8] is described as follows: sensitizers of A549 cells to miR-34 induction, primary screen, imaging, A549 dox-inducible miR-34, nuclei and caspase counts (AID 1347080;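 active = compounds whose cell count with miR-34 switched on is under 0.7 times the count with it off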). The note with it: A549 miR-34 inducible, Hoechst nuclei count, 48 h.
Experiment [9] can be described thus: modifiers of HSF1 nuclear foci, imaging, Selleck Cancer Library (AID 1347162; in the data active = plate-normalised HSF1 focus index below about 0.46). The following applies: human cells, at 10 µM; SSMD: measured here: HSF1 foci SSMD mean; cell count: measured here: cell number; plate-normalised HSF1 focus index: stronger effect = lower value.
Experiment [10] in a line: survival rescue of mitochondrial mutant cells in low glucose, primary screen, MELAS cybrids, Rieske KO mouse fibroblasts, CellTiter-Glo (AID 1508586;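 active = mean z-score across replicates of 1.96 or higher in either the MELAS or the Rieske mutant cell line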;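 note: z relative to plate mean and SD of compound and empty wells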).
The nature of experiment [11]: growth inhibition of DIPG glioma cells, dose response, cell-based, JHH-DIPG-1, MIPE4.0, CellTiter-Glo, qHTS (AID 1347062; cut-off not given, nearly all actives have AC50 up to about 27 µM). The following applies: JHH-DIPG-1 viability, CellTiter-Glo ATP luminescence.

As usually defined, the AC50 is the concentration giving half of the maximal activity seen. Usually IC50 stands for the concentration at which inhibition is half-maximal.

Results filed as inconclusive are left out. Calls of active or inactive are those of the source. Unless noted, no cut-off is given here; in the data, nearly all actives have AC50 up to about 26 µM.

As to `Cc1cc(Nc2cc(N3CCN(C)CC3)nc(Sc3ccc(NC(=O)C4CC4)cc3)n2)n[nH]1`, the AC50 in experiment [1] is 2950 nM (active); in experiment [2], 18700 nM (active); in experiment [3], 2960 nM (active); in experiment [4], 6610 nM (active); in experiment [5], 332 nM (active); in experiment [6], 10500 nM (active). Further, the IC50 in experiment [7] is 8330 nM (active). Moreover, the fold change was 0.993 (inactive) in [8] (stronger effect = lower value, cell number ratio, induced over uninduced) and 0.793 in experiment [8] (measured here: relative caspase fold change +Dox/-Dox). The cell count was 1560 in [8] (measured here: total cells with miR-34 induction, stronger effect = lower value); 1580 in experiment [8] (measured here: total cells without miR-34 induction); 6720 in experiment [9]. Moreover, the SSMD in [9] was -0.956. In [9], the plate-normalised HSF1 focus index is 0.958 (inactive). The z-score in [10] (MELAS cybrid survival, CellTiter-Glo 48 h, stronger effect = higher value) was 2.79 (active); in experiment [10] (Rieske KO mouse fibroblast survival, CellTiter-Glo 72 h), 1.15.

On to `CN(C)C(=O)c1ccc(S(=O)(=O)c2ccc(NC(=O)[C@@](C)(O)C(F)(F)F)c(Cl)c2)cc1`, for which the molecule was classed as inactive in experiment [1], in experiment [2], in experiment [11] and in experiment [6].

For the molecule `CC(=O)Nc1ccc([C@H](C)C(=O)Nc2ncc(C(C)C)s2)cc1`, the AC50 is 934 nM (active) in [1]; 4690 nM (active) in [2]; 2640 nM (active) in experiment [3]; 2950 nM (active) in experiment [4]; 1860 nM (active) in experiment [5]; 3320 nM (active) in [6]. Moreover, in experiment [7], the 50% inhibitory concentration (IC50) was 2950 nM (active).

Turning to `C[C@@]1(C(=O)Nc2ccc(F)nc2)CCCN1c1nc(Nc2cc(C3CC3)[nH]n2)c2cccn2n1`, the AC50 in experiment [1] was 263 nM (active); in experiment [2], 7430 nM (active); in [3], 83.3 nM (active); in experiment [4] it was 20.9 nM (active); in experiment [5], 13.2 nM (active); in experiment [6] it was 186 nM (active). In addition, in experiment [7], the IC50 was 74.2 nM (active).
